# Active and inactive are the calls of the source. Rule for the calls: active = hit-call score of the fitted dose curve at least 0.9, where 1 is the maximum; inactive = score below 0.9.
# What was measured:
# [1] = ATG_CRE_CIS: Attagene CIS-FACTORIAL HepG2 Assay for human cAMP Responsive Element (CRE) binding protein 3 (AID 2282926); details: HepG2 CRE cis-reporter, Attagene multiplexed mRNA; actives raise or lower the signal
# Summary of the method: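 Readout: fluorescently labelled reporter transcripts resolved by capillary electrophoresis after RT-PCR, taken 24 h post-dosing in transfected HepG2. Endogenous transcription factor activity drives each cis-element reporter; gain or loss of signal fitted relative to DMSO control.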
# [2] = molecular target: CCAAT/enhancer-binding protein beta (Homo sapiens) (UniProt P17676); test: ATG_C_EBP_CIS: Attagene CIS-FACTORIAL HepG2 Assay for human CCAAT/Enhancer Binding Protein (C/EBP) beta (AID 2282927); details: HepG2 Attagene cis-factorial transcription factor reporter; actives raise or lower the signal
# CCAAT/enhancer-binding protein beta (Homo sapiens), sequence (P17676 whole entry, looked up, the tested form may be a part): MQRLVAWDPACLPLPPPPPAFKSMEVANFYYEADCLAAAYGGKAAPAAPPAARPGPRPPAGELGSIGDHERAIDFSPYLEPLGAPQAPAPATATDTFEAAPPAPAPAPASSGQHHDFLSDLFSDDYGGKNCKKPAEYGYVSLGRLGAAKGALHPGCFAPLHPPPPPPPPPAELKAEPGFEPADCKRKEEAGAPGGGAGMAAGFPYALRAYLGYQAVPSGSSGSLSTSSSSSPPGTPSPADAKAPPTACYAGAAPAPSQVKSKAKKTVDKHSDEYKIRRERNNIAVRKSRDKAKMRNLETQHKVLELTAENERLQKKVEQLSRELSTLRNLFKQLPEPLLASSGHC
# Summary of the method: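 Endogenous C/EBPb-driven reporter transcripts measured in transfected human HepG2 cells at 24 h via RT-PCR and capillary electrophoresis of labelled fragments. Activity fitted in both directions relative to DMSO baseline.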
# [3] = ATG_CMV_CIS: Attagene CIS-FACTORIAL HepG2 Assay for human CMV (Internal Marker) (AID 2282928); details: HepG2 CMV promoter reporter, transcription factor profiling; actives raise or lower the signal;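 note: endpoint acts as a background internal control marker rather than a target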
# Summary of the method: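 Reporter transcripts from transfected HepG2 cells are isolated after 24 h of chemical dosing, reverse-transcribed and amplified. Fragments labeled with 6-FAM are cut with HpaI and quantified by capillary electrophoresis; DMSO defines baseline.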
# [4] = ATG_DR4_LXR_CIS: Attagene CIS-FACTORIAL HepG2 Assay for human Liver X Receptor (LXR), DR4 submotif (AID 2282929); details: HepG2 Attagene DR4 cis-reporter, mRNA transcription; actives raise or lower the signal
# Summary of the method: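 The endpoint is DR4-element-driven reporter transcripts after 24 h chemical exposure of transfected HepG2 cells. These were measured via RT-PCR and capillary electrophoresis, and gain or loss of signal was fitted relative to DMSO controls.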
# [5] = molecular target: Aryl hydrocarbon receptor (Homo sapiens) (UniProt P35869); test: ATG_Ahr_CIS: Attagene CIS-FACTORIAL HepG2 Assay for human Aryl Hydrocarbon Receptor (Ahr) (AID 2282930); details: HepG2 AhR cis-factorial reporter transcription; actives raise or lower the signal
# Aryl hydrocarbon receptor (Homo sapiens), sequence (P35869 whole entry, looked up): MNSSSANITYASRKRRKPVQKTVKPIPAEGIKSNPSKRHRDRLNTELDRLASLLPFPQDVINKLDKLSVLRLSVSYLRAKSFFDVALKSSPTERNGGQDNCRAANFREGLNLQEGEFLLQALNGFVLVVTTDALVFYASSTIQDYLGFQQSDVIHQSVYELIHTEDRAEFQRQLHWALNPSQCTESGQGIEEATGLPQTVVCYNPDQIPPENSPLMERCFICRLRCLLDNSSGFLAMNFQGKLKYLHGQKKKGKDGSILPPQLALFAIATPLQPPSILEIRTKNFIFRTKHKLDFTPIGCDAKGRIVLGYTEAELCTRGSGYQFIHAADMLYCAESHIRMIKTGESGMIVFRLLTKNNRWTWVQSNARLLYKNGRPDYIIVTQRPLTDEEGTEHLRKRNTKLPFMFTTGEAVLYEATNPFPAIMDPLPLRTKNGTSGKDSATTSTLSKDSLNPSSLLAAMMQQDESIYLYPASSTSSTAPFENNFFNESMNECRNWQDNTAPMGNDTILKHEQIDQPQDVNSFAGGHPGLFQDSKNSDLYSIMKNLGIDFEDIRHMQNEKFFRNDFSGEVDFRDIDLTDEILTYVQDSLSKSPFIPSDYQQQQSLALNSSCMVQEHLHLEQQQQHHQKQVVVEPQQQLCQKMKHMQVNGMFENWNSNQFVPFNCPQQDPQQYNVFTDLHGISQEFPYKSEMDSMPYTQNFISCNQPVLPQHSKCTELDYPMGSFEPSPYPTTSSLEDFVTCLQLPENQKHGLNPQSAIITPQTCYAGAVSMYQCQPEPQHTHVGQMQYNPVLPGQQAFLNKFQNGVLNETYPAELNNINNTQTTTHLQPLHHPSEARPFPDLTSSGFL
# Summary of the method: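 Reporter mRNA levels, quantified by RT-PCR and fluorescent capillary electrophoresis, reflect endogenous AhR transcriptional activity in HepG2 cells carrying transfected cis-promoter reporter constructs. Readout at 24 h post-dose; gain or loss fitted against DMSO baseline.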
# [6] = ATG_AP_1_CIS: Attagene CIS-FACTORIAL HepG2 Assay for human Activator Protein 1 (AP-1) (AID 2282931); details: HepG2 Attagene cis-factorial AP-1 reporter mRNA; actives raise or lower the signal
# Summary of the method: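 Readout is reporter transcript level from endogenous transcription factor activity, quantified by RT-PCR with fluorescent primer extension and capillary electrophoresis. Transiently transfected HepG2 cells, 24 h exposure. Curves fitted both directions versus DMSO.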
# [7] = ATG_AP_2_CIS: Attagene CIS-FACTORIAL HepG2 Assay for human Activator Protein 2 (AP-2) (AID 2282932); details: HepG2 AP-2 cis-reporter, Attagene transcription factor profiling; actives raise or lower the signal
# Summary of the method: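 Transiently transfected HepG2 cells are exposed to chemical for 24 h. Reporter transcripts are then measured as fluorescence following RT-PCR and capillary separation, and gain- or loss-of-signal is fitted relative to DMSO.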
# [8] = ATG_BRE_CIS: Attagene CIS-FACTORIAL HepG2 Assay for human Bone Morphogenetic Protein (BMP) Response Element (BRE) (AID 2282933); details: HepG2 BMP response element reporter, Attagene transcription factor profiling; actives raise or lower the signal
# Summary of the method: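 After a 24 h chemical treatment, transiently transfected HepG2 cells were lysed for RNA; reporter transcripts were quantified by fluorescent RT-PCR and capillary electrophoresis, normalised to DMSO.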
# [9] = ATG_E_Box_CIS: Attagene CIS-FACTORIAL HepG2 Assay for human Enhancer Box (E-box) (AID 2282936); details: HepG2 E-box cis-reporter transcription, actives raise or lower the signal
# Summary of the method: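 Fluorescent reporter fragments separated by capillary electrophoresis gave the signal; mRNA came from HepG2 cells transfected with cis-element reporters and treated 24 h. Curves fitted bidirectionally relative to DMSO controls.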
# [10] = ATG_M_61_CIS: Attagene CIS-FACTORIAL HepG2 Assay for M61 Transcription Factor (Internal Marker) (AID 2282937); details: HepG2 Attagene CIS-FACTORIAL M61 internal marker reporter; actives raise or lower the signal
# Summary of the method: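 Readout is reporter mRNA by RT-PCR, fluorescent primer extension and capillary electrophoresis, with gain or loss fitted relative to DMSO. Transfected HepG2 cells carrying endogenous-TF-driven cis reporters were exposed to chemicals for 24 hours.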
# [11] = ATG_M_19_CIS: Attagene CIS-FACTORIAL HepG2 Assay for M19 Transcription Factor (Internal Marker) (AID 2282939); details: HepG2 Attagene CIS-FACTORIAL M19 internal marker reporter; actives raise or lower the signal
# Summary of the method: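 In this multiplexed cell assay, transiently transfected HepG2 reporter units report endogenous transcription-factor activity; after 24 hours of treatment, labelled reporter cDNA fragments are quantified by capillary electrophoresis and fitted bidirectionally against DMSO.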
# [12] = ATG_ERE_CIS: Attagene CIS-FACTORIAL HepG2 Assay for Estrogen Response Element (ERE) (AID 2282940); details: HepG2 ERE cis-reporter, Attagene RNA transcript; actives raise or lower the signal
# Summary of the method: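 Measuring endogenous transcription factor output, the assay doses transfected HepG2 cells for 24 hours and quantifies reporter transcripts by fluorescent RT-PCR and capillary electrophoresis, with DMSO as baseline.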
# [13] = ATG_Ets_CIS: Attagene CIS-FACTORIAL HepG2 Assay for human Erythroblast Transformation Specific (ETS) (AID 2282941); details: HepG2 ETS cis-reporter transcription, actives raise or lower the signal
# Summary of the method: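 Bidirectional fit versus DMSO of reporter mRNA signal, detected by RT-PCR and capillary electrophoresis in HepG2 cells transiently transfected with cis-element reporters and dosed 24 h.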
# [14] = molecular target: Hepatocyte nuclear factor 3-beta (Homo sapiens) (UniProt Q9Y261); test: ATG_FoxA2_CIS: Attagene CIS-FACTORIAL HepG2 Assay for human Forkhead box A2 (FOXA2) (AID 2282942); details: HepG2 cis-reporter transcription factor activity, 24 h; actives raise or lower the signal
# Hepatocyte nuclear factor 3-beta (Homo sapiens), sequence (Q9Y261 whole entry, looked up): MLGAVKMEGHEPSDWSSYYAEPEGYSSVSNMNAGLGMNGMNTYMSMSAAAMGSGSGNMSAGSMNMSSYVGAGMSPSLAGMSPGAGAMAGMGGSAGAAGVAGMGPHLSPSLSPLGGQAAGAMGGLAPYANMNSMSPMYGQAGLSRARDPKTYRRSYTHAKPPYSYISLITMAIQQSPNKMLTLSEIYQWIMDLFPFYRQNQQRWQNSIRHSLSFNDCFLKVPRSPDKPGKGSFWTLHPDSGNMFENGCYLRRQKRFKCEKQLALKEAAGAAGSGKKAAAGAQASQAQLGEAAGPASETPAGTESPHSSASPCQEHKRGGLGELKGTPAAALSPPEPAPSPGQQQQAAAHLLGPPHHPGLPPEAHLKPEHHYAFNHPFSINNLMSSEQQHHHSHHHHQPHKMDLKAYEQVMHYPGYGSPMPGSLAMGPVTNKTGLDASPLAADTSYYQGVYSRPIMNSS
# Summary of the method: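 Endogenous transcription factor activity is captured via cis-element-driven reporter transcripts in transfected HepG2. Total RNA taken at 24 h post-dosing; labelled RT-PCR products resolved by capillary electrophoresis. Gain or loss fitted versus DMSO.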
# [15] = ATG_FoxO_CIS: Attagene CIS-FACTORIAL HepG2 Assay for human Forkhead box O (FoxO) (AID 2282943); details: HepG2 Attagene cis-reporter, FoxO element, mRNA; actives raise or lower the signal
# Summary of the method: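 Endogenous transcription factor activity read from multiplexed cis-promoter reporter transcripts in transiently transfected HepG2, 24 h after dosing. Reporter RNA measured via RT-PCR plus capillary electrophoresis of FAM-labeled products; gain or loss relative to DMSO.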
# [16] = ATG_GLI_CIS: Attagene CIS-FACTORIAL HepG2 Assay for human Zinc Finger Protein GLI1 (AID 2282945); details: HepG2, Attagene cis-factorial reporter mRNA, GLI element; actives raise or lower the signal
# Summary of the method: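 Bidirectional curve fits relative to DMSO, using reporter mRNA levels from RT-PCR plus capillary electrophoresis. Cells were HepG2 transiently carrying cis-regulated reporter constructs, harvested 24 h after dosing.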
# [17] = molecular target: Transcription factor E2F1 (Homo sapiens) (UniProt Q01094); test: ATG_E2F_CIS: Attagene CIS-FACTORIAL HepG2 Assay for human E2F Transcription Factor 1 (AID 2282935); details: HepG2 Attagene cis-reporter, E2F reporter RNA transcripts; actives raise or lower the signal
# Transcription factor E2F1 (Homo sapiens), sequence (Q01094 whole entry, looked up): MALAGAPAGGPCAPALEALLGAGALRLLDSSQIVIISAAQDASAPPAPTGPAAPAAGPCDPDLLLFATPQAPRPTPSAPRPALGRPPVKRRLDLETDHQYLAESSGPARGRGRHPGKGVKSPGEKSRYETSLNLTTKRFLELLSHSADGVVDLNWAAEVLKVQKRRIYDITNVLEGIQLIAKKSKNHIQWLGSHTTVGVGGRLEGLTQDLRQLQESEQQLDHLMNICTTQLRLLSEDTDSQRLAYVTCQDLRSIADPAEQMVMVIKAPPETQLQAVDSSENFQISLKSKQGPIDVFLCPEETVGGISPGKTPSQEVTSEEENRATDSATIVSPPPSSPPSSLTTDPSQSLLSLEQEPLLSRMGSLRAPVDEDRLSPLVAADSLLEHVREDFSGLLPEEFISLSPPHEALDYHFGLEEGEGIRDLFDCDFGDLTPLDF
# Summary of the method: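 Fluorescent RT-PCR products, digested with HpaI for 2 h at 37 C, are separated by capillary electrophoresis. Source RNA comes from transfected HepG2 cultures treated for 24 h.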
# [18] = ATG_EGR_CIS: Attagene CIS-FACTORIAL HepG2 Assay for human Early Growth Response 1 (EGR1) (AID 2282938); details: HepG2 Attagene CIS-FACTORIAL EGR reporter mRNA; actives raise or lower the signal
# Summary of the method: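 After 24 h compound exposure, RNA from reporter-transfected HepG2 cells was reverse-transcribed, PCR-amplified, fluorescently labelled and resolved by capillary electrophoresis. EGR1 reporter transcript changes, up or down, were fitted against DMSO, reflecting endogenous transcription-factor activity.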
# [19] = ATG_GATA_CIS: Attagene CIS-FACTORIAL HepG2 Assay for human GATA Binding Protein (AID 2282944); details: HepG2 GATA cis-element reporter, Attagene multiplex mRNA; actives raise or lower the signal
# Summary of the method: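 Measures endogenous transcription factor-driven reporter mRNA in HepG2 cells transiently carrying cis-regulated constructs. 24 h dosing; RNA via oligo(dT) reverse transcription, PCR, HpaI digestion, capillary electrophoresis; fitted relative to DMSO.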
Structure (SMILES),outcome [1],outcome [2],outcome [3],outcome [4],AC50 [5],outcome [6],outcome [7],outcome [8],outcome [9],outcome [10],outcome [11],outcome [12],outcome [13],outcome [14],outcome [15],outcome [16],outcome [5],outcome [17],outcome [18],outcome [19]
OC1C(O)C(O)C(O)C(O)C1O (stereo not drawn),inactive,inactive,inactive,inactive,70.3 µM (active),inactive,inactive,inactive,inactive,inactive,inactive,inactive,inactive,inactive,inactive,inactive,,,,
CC(C)=CCC[C@H](C)CC=O,inactive,inactive,inactive,inactive,,inactive,inactive,,inactive,inactive,inactive,,,inactive,inactive,inactive,inactive,inactive,inactive,inactive
Nc1ccc(S(=O)(=O)O)c(N)c1,inactive,inactive,inactive,inactive,,inactive,inactive,inactive,,inactive,inactive,inactive,inactive,,inactive,inactive,inactive,inactive,,inactive
CC(=O)Nc1ccccc1O,inactive,inactive,inactive,inactive,20.7 µM (active),inactive,inactive,inactive,inactive,inactive,inactive,,inactive,inactive,inactive,inactive,,,inactive,
CC(C)(C)C(=O)c1ccccc1,inactive,inactive,inactive,inactive,,inactive,inactive,inactive,inactive,inactive,inactive,inactive,inactive,inactive,inactive,inactive,inactive,,inactive,inactive
C=CC(=O)NCOCC(C)C,inactive,inactive,inactive,inactive,,inactive,inactive,inactive,,inactive,inactive,,inactive,inactive,inactive,inactive,inactive,inactive,inactive,inactive
COc1cc(C)cc(O)c1,inactive,inactive,inactive,inactive,,inactive,inactive,inactive,,inactive,inactive,,,inactive,inactive,inactive,inactive,inactive,inactive,inactive
CC1CCC(C(C)(C)O)CC1 (stereo not drawn),inactive,inactive,inactive,inactive,,inactive,inactive,,inactive,inactive,inactive,,,inactive,inactive,inactive,inactive,inactive,inactive,inactive
O=C1CCc2ccccc2O1,inactive,inactive,inactive,inactive,,inactive,inactive,inactive,inactive,inactive,inactive,inactive,,inactive,inactive,inactive,inactive,,inactive,inactive

# From PubChem BioAssay (EPA / NIEHS)
